From PubChem BioAssay (NCATS)
Inconclusive results are not listed. Activity calls are given as the source filed them. Calls come from the whole dose curve; as a rule, active = well fitted curve in the direction sought with a large enough effect; inconclusive = small, poorly fitted or top-dose-only effect, or another doubt; inactive = no such curve, though single readings can be large; an effect the other way counts as inactive or inconclusive. Where a SMILES comes first, the peptide text is derived from it. [ ]: non-standard residue; d: D form. ξ: configuration not given here. ξLac(3-iPr) = CC(C)CC(O)C(=O)O; NMeV = CN[CH](C(=O)O)C(C)C; βAla = NCCC(=O)O

Legend:
[1] = biological target: Glutathione peroxidase 1 (Homo sapiens) (UniProt P07203); test: Primary qHTS Assay for Inhibitors of Recombinant Selenoprotein Glutathione Peroxidase 1 (GPX1) (AID 1845191); note: nearly all actives have a fitted effect of over 65% in size
Chain of Glutathione peroxidase 1 (Homo sapiens) (P07203 whole entry, looked up): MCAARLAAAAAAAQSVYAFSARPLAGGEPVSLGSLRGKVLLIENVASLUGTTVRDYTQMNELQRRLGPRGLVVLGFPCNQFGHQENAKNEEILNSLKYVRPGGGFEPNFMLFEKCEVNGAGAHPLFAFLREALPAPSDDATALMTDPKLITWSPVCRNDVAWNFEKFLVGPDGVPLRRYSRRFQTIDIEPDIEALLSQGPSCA
In short: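 10 nM GPX1 + cpd, 30 min RT; start w/ 1 mM GSH, 0.5 mM cumene hydroperoxide, 0.5 mM NADPH, 100 nM GR, 0.01% BSA; buffer 50 mM Tris-HCl pH 7.5, 2 mM EDTA, 150 mM NaCl; Fl 340/450, 0 & 15 min.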

[2] = biological target: Phospholipid hydroperoxide glutathione peroxidase GPX4 (Homo sapiens) (UniProt P36969); test: Primary qHTS Assay for Inhibitors of Recombinant Selenoprotein Glutathione Peroxidase 4 (GPX4) (AID 1845192); note: nearly all actives have a fitted effect of over 65% in size
Chain of Phospholipid hydroperoxide glutathione peroxidase GPX4 (Homo sapiens) (P36969 whole entry, looked up): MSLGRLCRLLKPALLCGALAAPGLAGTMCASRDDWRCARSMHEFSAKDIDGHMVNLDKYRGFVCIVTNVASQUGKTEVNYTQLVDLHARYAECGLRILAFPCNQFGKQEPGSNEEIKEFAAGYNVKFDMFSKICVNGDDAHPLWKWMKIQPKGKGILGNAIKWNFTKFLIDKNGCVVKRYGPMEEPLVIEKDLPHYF
In short: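 NADPH consumption, followed by fluorescence at 340/450 nm between 0 and 15 min, reports GPX4 activity via coupled glutathione reductase (100 nM). Enzyme 200 nM was pre-exposed to compound 30 min; 0.5 mM cumene hydroperoxide and 1 mM GSH served as substrates.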

[3] = biological target: Luciferin 4-monooxygenase (Photinus pyralis) (UniProt P08659); test: Primary firefly luciferase (FLuc) qHTS assay for identification of artifact compounds. (AID 1845220); note: nearly all actives have a fitted effect of over 60% in size; note: potency is the fitted concentration of half-maximal effect
In short: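 Compounds sat 15 min at room temperature with 10 uM luciferin and 10 uM ATP (pH 7.6 Tris acetate). Firefly luciferase (10 nM final) was then added, and luminescence was read 5 min later. Data normalized to no-enzyme and DMSO controls were Hill-fitted.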

[4] = test system: Nanoluciferase (engineered Oplophorus gracilirostris luciferase); test: Primary Nanoluciferase (NLuc) qHTS assay for identification of artifact compounds. (AID 1845222); note: series mostly up to about 54 µM
In short: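 Luminescence from secreted NLuc (filtered, 1:55-diluted S16 cell medium) read 5 min after Nano-Glo substrate; compounds preincubated 15 min, RT. Hill fits of inhibition normalized to DMSO and no-enzyme.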

[5] = Primary redox qHTS assay for identification of artifact compounds. (AID 1845223)
In short: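 Amplex Red (25 uM) and HRP (250 mU/mL) in HBSS, with compounds for 15 min, then 250 uM DTT for 30 min, room temperature, dark. Fluorescence 525/598 nm read; normalized to DMSO and 10 uM DA3003; Hill fit.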

Measured: Potency

CC(C)O[C@@H]1O[C@H](CO)[C@@H](O)[C@H](O)[C@H]1O
inactive: all assays above

Nc1nc(Nc2ccc(S(N)(=O)=O)cc2)n(C(=S)Nc2c(F)cccc2F)n1
inactive: all assays above

CC(=O)NC1C(OC(C)(C)C2CCC3(C)C=C(C4CCC5C4(C)CC(O)C4OC(C(C)(C)O)CCC45C)CCC3O2)OC(CO)C(O)C1O (stereo not given)
inactive: all assays above

C=C1[C@@H]2CC[C@@H]3[C@@](CCC4C(C(=O)O)(C(=O)O)C[C@@H](O[C@@H]5O[C@H](CO)[C@@H](O)[C@H](O)[C@H]5OC(=O)CC(C)C)C[C@]43C)(C2)[C@H]1O (stereo not given in full)
inactive: all assays above

CC(C)(O[C@@H]1O[C@H](CO)[C@@H](O)[C@H](O)[C@H]1O)C(OC(=O)/C=C\c1ccc(O)cc1)C(=O)OCc1ccc(O[C@@H]2O[C@H](CO)[C@@H](O)[C@H](O)[C@H]2O)cc1 (stereo not given in full)
inactive: all assays above

CC(C)(O)/C=C/C1=CC(=O)[C@@](C)(O)C[C@H]1O
inactive: all assays above

Cc1cccc(/C=N/Nc2cc(N3CCOCC3)n3nc(-c4ccncc4)cc3n2)c1
inactive: all assays above

O=C1CCC=CC1(O)C(=O)OCc1ccccc1O[C@@H]1O[C@H](CO)[C@@H](O)[C@H](O)[C@H]1O (stereo not given in full)
inactive: all assays above

Cc1cc(C(N)=O)ccc1-n1c(CCC(=O)O)ccc1-c1ccc(-n2ccnc2)cc1
inactive: all assays above

CC1=CC(=O)C(=C(C)C)CC2C1CCC2(C)O (stereo not given)
inactive: all assays above

CC(=O)c1ccc2c(c1)C(O)C(C(C)(C)O)O2 (stereo not given)
inactive: all assays above

CSc1ccc(C(=O)N[C@@H]2CCCC[C@@H]2NC(=O)CNC(=O)c2cc(C(F)(F)F)ccc2NC(=O)NC(C)C)cc1
inactive: all assays above

C=C[C@H]1[C@H](O[C@@H]2O[C@H](CO)[C@@H](O)[C@H](O)[C@H]2O)OC=C(C(=O)OC)[C@H]1C/C=C(/C=O)[C@@H]1C(C(=O)OC)=CO[C@@H](O[C@@H]2O[C@H](CO)[C@@H](O)[C@H](O)[C@H]2O)[C@@H]1C=C
inactive: all assays above

COc1ccc(C(O)C(C)OC2OC(CO)C(O)C(O)C2O)cc1 (stereo not given)
inactive: all assays above

CC1=CC(=O)CC2C1(O)CCC(C)C21CC(c2ccoc2)OC1=O (stereo not given)
inactive: all assays above

CC1C=CC2CCCCC2C1CCC1CC(O)CC(=O)O1 (stereo not given)
inactive: all assays above

C[C@@H]1C(=O)OC[C@H]2C(C(=O)O)=C[C@@H]3CC(C)(C)C[C@]312
inactive: all assays above

C=CC(C)(C)c1[nH]c2cc3c(cc2c1CC1NC(=O)C2=CCCN2C1=O)C=CC(C)(C)O3 (stereo not given)
inactive: all assays above

CC(=O)C=C=C1C(C)(C)CC(O[C@@H]2O[C@H](CO)[C@@H](O)[C@H](O)[C@H]2O)CC1(C)O (stereo not given in full)
inactive: all assays above

CC(O)/C=C/C1C(C)C(O[C@@H]2O[C@H](CO)[C@@H](O)[C@H](O)[C@H]2O)C(O)CC1(C)C (stereo not given in full)
inactive: all assays above

N#Cc1ccc(C(=O)N2CCC3(CC2)N=C(N)c2c(F)ccc(F)c2N3)cn1
inactive: all assays above

O=C1C=CC(O)(/C=C/C(=O)OC[C@H]2O[C@@H](Oc3ccc(O)cc3)[C@H](O)[C@@H](O)[C@@H]2O)C=C1
inactive: all assays above

COC(=O)c1ccccc1O[C@@H]1O[C@H](CO)[C@@H](O)[C@H](O)[C@H]1O[C@@H]1O[C@@H](C)[C@H](O)[C@@H](O)[C@H]1O
inactive: all assays above

O=C(O)c1ccc(OC2OC(CO)C(O)C(O)C2O)cc1 (stereo not given)
inactive: all assays above

C=C1CCC2C(C)(C)C(O)CCC2(C)C1CCC(C)CCOC(C)=O (stereo not given)
inactive: all assays above

CC(C)(C)c1ccc(S(=O)(=O)Nc2ccc(Cl)cc2C(=O)c2cc[n+]([O-])cc2)cc1
inactive: all assays above

COc1cc(O)cc(/C=C/c2ccc(O[C@@H]3O[C@H](CO)[C@@H](O)[C@H](O)[C@H]3O)cc2)c1
inactive: all assays above

OC[C@H]1O[C@@H](OCCc2ccccc2)[C@H](O[C@@H]2OC[C@](O)(CO)[C@H]2O)[C@@H](O)[C@@H]1O
inactive: all assays above

OCC(CO[C@@H]1O[C@H](CO)[C@@H](O)[C@H](O)[C@H]1O)c1ccc2c(c1)OCO2 (stereo not given in full)
inactive: all assays above

CC(C)CC1OC(=O)C2CCCN2C(=O)CCNC(=O)C(Cc2ccccc2)NC(=O)C(C(C)C)N(C)C(=O)C(C(C)C)N(C)C1=O (stereo not given) (cyclo([ξLac(3-iPr)][NMeV][NMeV]F[βAla]P); configuration not given here)
inactive: all assays above

O=C(O[C@H]1[C@@H]2C=CO[C@@H](O[C@@H]3O[C@H](CO)[C@@H](O)[C@H](O)[C@H]3O)[C@@H]2[C@@]2(CO)O[C@@H]12)c1ccccc1
inactive: all assays above

O=C(O)c1cc(-c2c(-c3ccccc3)nn3ccccc23)n[nH]c1=O
inactive: all assays above

C=C[C@]1(C)C[C@H](O)[C@@H]2[C@H](OC(=O)[C@@H]2C)C1/C(C)=C/O[C@@H]1O[C@H](CO)[C@@H](O)[C@H](O)[C@H]1O (stereo not given in full)
inactive: all assays above

CC[C@@H](N)CNc1ccnc(-c2cc(-c3cnn(C)c3)ccc2O)n1
inactive: all assays above

COC(=O)C1=CO[C@@H](O[C@@H]2O[C@H](CO)[C@@H](O)[C@H](O)[C@H]2O)C2C1C(=O)C[C@H]2C (stereo not given in full)
inactive: all assays above

CC(C)[C@@](C)(O)[C@@H]1CN(c2nc(-c3[nH]nc4ncccc34)c(F)cc2Cl)CCN1
inactive: all assays above

C[C@]1(CO)CCC[C@]2(C)C3=C(CCC12)COC3 (stereo not given in full)
inactive: all assays above

C=C1CCCC2(C)CC3(OC)OC(=O)C(C)=C3CC12 (stereo not given)
inactive: all assays above

COC(=O)C(C)C1CCC2(C)C(=O)C=CC(C)(O)C2C1O (stereo not given)
inactive: all assays above

CC(O)(CC(=O)O)CC(=O)OCc1ccc(O[C@@H]2O[C@H](CO)[C@@H](O)[C@H](O)[C@H]2O)cc1 (stereo not given in full)
inactive: all assays above

CC1C(OC(=O)c2ccccc2)C(O)C2C(C(=O)O)=COC(OC3OC(CO)C(O)C(O)C3O)C12 (stereo not given)
inactive: all assays above

COc1ncc(Nc2ncc([C@@H](C)N3CCN(S(C)(=O)=O)CC3)cc2-c2nc(C)nc(N)n2)cc1F
inactive: all assays above

CC(/C=C/C1=CC2=CC(=O)C(C)(O)C(O)C2=CO1)=C\C(C)CCO (stereo not given)
inactive: all assays above

CC(C)c1cc(C(=O)N2CC[C@H](NC(=O)C3CC3)C2)n[nH]1
inactive: all assays above

CC(C)(C)c1cc(Br)cc([C@H](CC(=O)O)NC(=O)CNC(=O)c2cc(O)cc(NC3=NCC(O)CN3)c2)c1 (stereo not given in full)
inactive: all assays above

Cc1cccc(C)c1-n1c(=O)c2cnc(Nc3ccc(N4CCN(C)CC4)cc3)nc2n2c3ccccc3nc12
inactive: all assays above

COc1ccc(C(=O)Nc2ncc(-c3ccc(C(=O)O)cc3)s2)cc1
active: [3] 2690 nM
inactive: all other assays above
